Compound activity: PubChem, several laboratories
An excerpt weighted towards active compounds, which were near 3.3% of everything screened.
Mcl1-Bid inh = Mcl-1/Bid interaction inhibition; Q07820; TR-FRET Mcl-1/Bid-Dy647 peptide binding, 1536-well; inhibition, % at 21.7 µM; actives 0.97% (n = 220,000); AID 1021;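 active = compounds that cut the binding signal by more than half at the single screening dose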;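 also: His-tagged Mcl-1 with europium anti-His antibody binding Bid BH3 peptide; 0% = Mcl-1 plus peptide wells and 100% = peptide-only wells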
Target sequence (Q07820 whole entry, looked up): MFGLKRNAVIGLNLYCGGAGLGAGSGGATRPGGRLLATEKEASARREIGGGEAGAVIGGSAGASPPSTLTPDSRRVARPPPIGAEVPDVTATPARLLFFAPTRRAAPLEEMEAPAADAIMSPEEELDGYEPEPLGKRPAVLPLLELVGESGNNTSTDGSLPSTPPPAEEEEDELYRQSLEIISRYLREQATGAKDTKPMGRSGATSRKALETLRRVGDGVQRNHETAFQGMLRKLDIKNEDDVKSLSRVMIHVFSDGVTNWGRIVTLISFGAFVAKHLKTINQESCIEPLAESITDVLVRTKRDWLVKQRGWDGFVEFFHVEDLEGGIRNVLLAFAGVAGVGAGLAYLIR
eIF4E 4G PPI = eIF4E/eIF4G interaction inhibition in translation initiation. P63073+Q04637. TR-FRET eIF4E-eIF4GI(517-606) binding, 2 h. inhibition, % at 21.7 µM. actives 0.37% (n = 220,000);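 also: 0% = full FRET control wells and 100% = background wells lacking eIF4GI fragment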
14-3-3 Bad PPI = disrupts binding of bovine 14-3-3 zeta to phospho-Bad peptide. inhibition, % at 21.7 µM. P63103. actives 0.71% (n = 220,000). TR-FRET 14-3-3zeta/Dy647-pBad peptide displacement, 1 h;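 active = inhibition above about 70%, limit read from the data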;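 also: 0% = full 14-3-3 plus peptide FRET controls and 100% = background without 14-3-3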
Target sequence (P63103 whole entry, looked up): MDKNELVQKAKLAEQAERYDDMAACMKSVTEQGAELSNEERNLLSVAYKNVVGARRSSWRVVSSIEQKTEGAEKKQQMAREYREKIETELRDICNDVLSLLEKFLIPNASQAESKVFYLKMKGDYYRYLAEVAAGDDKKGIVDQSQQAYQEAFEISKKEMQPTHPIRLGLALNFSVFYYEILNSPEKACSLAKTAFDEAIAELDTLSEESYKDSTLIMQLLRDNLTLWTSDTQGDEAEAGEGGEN
Mcl1 Noxa PPI = disrupts binding of human Mcl-1 to Noxa peptide | TR-FRET Mcl-1/Noxa peptide binding, 2 h | inhibition, % at 21.7 µM | Q07820 | actives 1.5% (n = 220,000);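 active = compounds that cut the protein-peptide binding signal by more than 50% relative to plate controls in a single-dose test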;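 also: His-tagged Mcl-1 with rhodamine Noxa BH3 peptide and terbium anti-His antibody; 0% = Mcl-1 plus Noxa peptide wells and 100% = peptide-only wells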
p47phox inh = p47phox (human) inhibition; P14598; p47phox/p22phox peptide binding, fluorescence polarization, 2 h; inhibition, % at 24.7 µM; actives 0.53% (n = 220,000); AID 1274;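 also: 0% = p47phox with labelled peptide and 100% = labelled peptide alone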
Mcl-1 Bim block = human Bim-Mcl-1 interaction inhibition; Q07820; Bead-based flow cytometry, Bim peptide-Mcl-1 binding; inhibition, % at 10 µM; actives 0.1% (n = 190,000); AID 1009; in the data active = inhibition above about 40%;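 also: 0% = no compound tracer wells and 100% = peptide blocker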
The depositor's hits bear a star; x = no result given.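 The calls were made as follows, unless noted: active = inhibition above about 30% (limit read from the data); inactive = the rest.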

SMILES | Mcl1-Bid inh | eIF4E 4G PPI | 14-3-3 Bad PPI | Mcl1 Noxa PPI | p47phox inh | Mcl-1 Bim block
Nc1ccc(Sc2ccc([N+](=O)[O-])cc2)cc1 | -34.4 | 2.1 | -0.8 | 20.3 | 2.8 | 0.0
COc1ccc(CC(=O)N2CCc3cc(OC)c(OC)cc3C2O)cc1OC (centres undefined) | -20.4 | -15.5 | -2.4 | 4.8 | -8.7 | x
CC(=O)Nc1ccc(SCC(=O)Nc2cc(C)on2)cc1 | -17.9 | -0.5 | 2.3 | 7.7 | -8.3 | 0.0
CC(=O)Nc1ccc(C2=NNC(=Nc3cccc(S(=O)(=O)N(C)C)c3)SC2)cc1 | -18.4 | 0.4 | -0.1 | 96.5* | -14.9 | 0.0
Clc1ccc(OCc2nnc(-c3ccccc3Br)o2)c(Cl)c1 | -4.3 | 7.0 | 17.0 | 3.8 | 42.6* | 38.0
CCn1c(=O)c(C(=O)NNS(=O)(=O)c2ccc(Br)cc2)c(O)c2ccccc21 | -54.8 | -5.4 | -16.1 | -28.5 | -9.0 | 2.0
C#CCOCCOCCOCCNc1nc(N2CCN(C(=O)C(Cc3ccc(O)cc3)n3cc(C(N)CC(C)C)nn3)CC2)nc(N2CCN(C(=O)C(Cc3cc4ccccc4[nH]3)n3cc(C(N)Cc4ccc(O)cc4)nn3)CC2)n1 (centres undefined) | 96.3* | 1.2 | 25.3 | 36.7 | 0.2 | -5.0
COCCNC(=O)CN1CCN(C(c2ccccc2)c2ccccc2)CC1 | 45.1 | 4.8 | 87.9* | 4.1 | -8.6 | -5.0
O=c1c2cnn(-c3ccccc3)c2nc(-c2ccco2)n1-c1ccccc1 | 58.4* | -6.7 | 59.4 | 23.2 | -5.4 | 2.0
COc1ccc(C(=O)/C=C/C(=O)N(CC(=O)NC2CCCCC2)Cc2ccccc2)c(O)c1 | 37.0 | 1.9 | 1.0 | 6.0 | 30.1* | -3.0
COc1ccccc1NC(=O)c1c(N=Cc2cccc([N+](=O)[O-])c2)cnn1C | -4.5 | 45.8* | -1.7 | 8.4 | 1.6 | x
CCCCNC(=O)c1cc(C)nc2ccccc12 | -6.1 | 3.7 | 0.9 | 3.1 | -19.8 | x
COc1cc2nc(SCc3ccc(C(F)(F)F)cc3)n(Cc3cccs3)c(=N)c2cc1OC | -11.6 | -8.0 | -15.8 | -4.0 | -20.3 | 0.0
COc1ccccc1C(=O)OCC(=O)NC(=O)NCc1ccccc1 | 2.9 | -0.2 | 0.8 | -15.8 | x | -8.0
O=C(COc1ccc(Cl)cc1)Nc1ccc(Cl)cn1 | -14.8 | 3.9 | 81.6* | -1.2 | -0.7 | 0.0
O=C(Nc1ccc(S(=O)(=O)Nc2nccs2)cc1)c1ccc(N2C(=O)c3ccccc3C2=O)cc1 | -29.5 | -14.1 | 58.0 | 12.6 | -79.0 | -2.0
CC1(c2ccccc2)CC(C)(C)n2c(O)c(C3=NC(=S)NC3=O)c3cccc1c32 (centres undefined) | 21.6 | 10.5 | 11.3 | 60.2* | 7.3 | x
COc1cnn(-c2ccc(C)cc2)c(=O)c1SCc1ccccc1 | -26.9 | 1.5 | 11.3 | -148.0 | -3.0 | -5.0
CC(C)c1ccc(C(=O)Nc2ccc(N3CCOCC3)cc2)cc1 | -26.4 | -5.0 | 5.8 | 23.1 | 9.7 | 1.0
COc1ccccc1C(=O)NC(=S)NNC(=O)c1sc2ccccc2c1Cl | 73.4* | -5.3 | 38.1 | 48.4 | 26.7 | -2.0
O=C(Nc1cc(C(F)(F)F)ccc1N1CCOCC1)c1cccc(F)c1 | -12.6 | 2.4 | -3.2 | -10.4 | -8.9 | -1.0
CCOc1ccc(N2CCc3c(C)nc(SC)nc32)cc1 | -7.7 | 2.0 | -7.7 | -0.5 | -3.7 | 3.0
CN1CCN(c2cc3c(c4c2[nH]c2ccccc24)C(=O)CC(C)(C)C3)CC1 | -13.2 | 0.4 | 4.0 | 54.3* | -20.2 | 1.0
Cc1ccc(-n2nnnc2SCC(=O)Nc2cccc(NC(=O)c3ccco3)c2)cc1C | 62.8* | -8.4 | 42.4 | -9.4 | 22.0 | -3.0
CCC(=O)Nc1ccc(C(=O)Cn2nc(C(=O)O)c3ccccc3c2=O)cc1 | -20.0 | 9.2 | -5.5 | 56.5* | -18.2 | 0.0
SMILES | Mcl1-Bid inh | eIF4E 4G PPI | 14-3-3 Bad PPI | Mcl1 Noxa PPI | p47phox inh | Mcl-1 Bim block
COc1ccc2c(c1)c(=O)oc1cc(O)ccc12 | -10.2 | -2.3 | 3.7 | 6.0 | -1.7 | 0.0
O=C(CSc1nnc(SCc2ccccc2)s1)N/N=C/C=C/c1ccco1 | 44.6 | 23.5 | -6.8 | 106.4* | -12.4 | -5.0
COCCN1Cc2cccc(C(=O)Nc3cccc(C)c3C)c2C1=O | 91.4* | 0.7 | -1.3 | 90.4* | -14.2 | -3.0
O=c1c2ccccc2nc(/C=C/c2cccnc2)n1Cc1ccccc1 | 91.1* | 91.8* | 94.3* | 31.1 | 8.1 | 2.0
CC/C=C\[C@H](O)[C@H](O)C1=C(C)C(=O)[C@]2(O1)C(=O)N[C@@](OC)(C(=O)c1ccccc1)C2O (some centres undefined) | -13.9 | 0.6 | -4.0 | 14.5 | -2.3 | -1.0
O=C(COC(=O)c1ccc(NS(=O)(=O)c2cccs2)cc1)NCc1ccco1 | -21.9 | 19.6 | 35.6 | 107.4* | -13.3 | x
COc1cc2nc(SCc3ccc(Cl)cc3Cl)n(Cc3cccs3)c(=N)c2cc1OC | -36.7 | -2.1 | -14.0 | -47.4 | -50.4 | 0.0
CCc1ccccc1Nc1nc2ccccc2n1C(C)C | 8.6 | 0.1 | 5.8 | 14.2 | 11.6 | -4.0
Cc1ccccc1NC(=O)Cn1nnc2sc3c(c2c1=O)CC(C)(C)OC3 | -4.8 | 1.9 | 3.7 | 5.8 | 0.1 | x
CC(=O)Nc1cc(Cl)c(N=Cc2ccc(O)cc2O)cc1Cl | -23.8 | -1.6 | 2.8 | 49.8 | -24.4 | 1.0
CCN(CC(=O)Nc1ccc(NC(C)=O)cc1)c1ccc(C(F)(F)F)cn1 | -28.1 | 9.5 | -14.1 | 18.8 | -0.3 | -7.0
CC(=O)N1CCN(CC(=O)Nc2c(Cl)cccc2Cl)CC1 | 34.3 | -13.3 | 76.4* | 24.9 | -8.3 | -1.0
N/C(CS(=O)(=O)c1ccc(F)cc1)=N\O | 77.9* | -1.7 | 1.3 | -5.7 | -1.1 | x
CCC(C)C(NC(=O)OC(C)(C)C)C(=O)NC(C)C(N)=O (centres undefined) | -34.4 | -0.9 | -2.1 | 19.9 | -7.4 | 2.0
CC(C)(C)C(=O)OC/C(N)=N/OC(=O)c1ccc(Cl)cc1 | -21.6 | -0.3 | 91.0* | -17.4 | -10.7 | x
Fc1ccccc1N1CCN(CC2CC3C=CC2C3)CC1 (centres undefined) | -36.9 | 2.6 | 19.1 | 13.6 | -0.7 | 0.0
Oc1c(C(c2ccc(Cl)cc2)N2CCCC2)cc(Cl)c2cccnc12 (centres undefined) | 73.3* | 3.2 | 4.6 | 21.6 | -5.1 | -1.0
CCC1CCC(NC2CCCCNC2=O)CC1 (centres undefined) | -2.0 | -0.2 | -0.8 | 13.4 | -2.5 | -1.0
COCCCNC(=O)/C(C#N)=C/c1ccc(OCC(=O)O)c(OC)c1 | 32.2 | 24.3 | 25.6 | 99.6* | -1.6 | 1.0
CC1CCN(c2ccc(NC(=O)Cc3ccccc3)cc2)CC1 | -12.4 | 5.7 | -0.1 | 86.6* | 2.0 | 0.0
CSc1nc(N(C)C)c2ccccc2n1 | -21.4 | 2.8 | -4.2 | 0.7 | -3.6 | 1.0
O=C(N/N=C/c1cccc([N+](=O)[O-])c1)c1cc(-c2ccc3c4c(cccc24)CC3)n[nH]1 | 59.7* | 2.7 | 43.4 | 24.4 | 4.5 | -5.0
